Test results reported in PubChem BioAssay (Tox21).
Inconclusive results are not listed. Entries that show only a call come without a potency. Active and inactive are the calls of the source. The call rests on the fitted dose curve; in most records, active means well fitted activation curve with a large enough effect in the repeat runs; inconclusive means weak or mixed curves; inactive means no such curve, though single readings can be large or run the other way.

assay: qHTS assay for small molecules that induce genotoxicity in human embryonic kidney cells expressing luciferase-tagged ATAD5 (AID 651632); conditions: HEK293T ATAD5-luciferase induction, 16 h; series mostly up to 83.3 µM; further: nearly all actives have a fitted effect of over 15% in size
Excerpt: U.S. Tox21 Program National Center for Advancing Translational Sciences [NCATS] NIH Chemical Genomics Center [NCGC] U.S. Environmental Protection Agency [EPA] National Institutes of Environmental Health Sciences [NIEHS] National Toxicology Program [NTP] U.S. Food and Drug Administration [FDA] Tox21 Assay Overview: As cancer cells divide rapidly and during every cell division they need to duplicate their genome by DNA replication. The failure to do so results in the cancer cell death. Based on this concept, many chemotherapeutic agents were developed but have limitations such as low efficacy and severe side effects etc. A new cell based assay was developed to find the compounds that effectively block DNA replication either by directly damaging DNA or by inhibiting other cellular mechanisms. Enhanced Level of Genome Instability Gene 1 (ELG1; human ATAD5) protein levels increase in response to various types of DNA damage. Using a luciferase reporter-gene tagged with ATAD5, a cell-based assay [developed by Kyungjae Myung, NHGRI, NIH] was used to measure the induction of ATAD5 in human embryonic kidney cells (HEK293T). So, increase in luciferase activity can be used to identify the compounds that cause genetic stress.
Tox21 Assay Protocol Summary: For genotoxicity screening, 2,000 cells in 5 uL/well were dispensed into white, solid-bottom 1536-well plates using a Multidrop Combi (Thermo Scientific) dispenser. Following transfer of 23 nL compound or DMSO vehicle by a pin tool, the plates were incubated 16 hr at 37C and 5% CO2. 5 ul Amplite (AAT Bioquest, Inc.) was then added to each plate and following 30 min incubation at room temperature, luciferase activity was quantified on a ViewLux CCD-based plate reader.
Potency means the concentration at half of the fitted maximal effect.

Structure (SMILES) | Potency
C=CC(=O)OCCOCC(CC)(COCCOC(=O)C=C)COCCOC(=O)C=C | 28.4 µM (active)
O=C1OC(=O)c2cccc3cccc1c23 | inactive
CC(=O)Nc1ccc(O)cc1 | inactive
CC(C)(C)c1cc(/C=C2\SC(=N)NC2=O)cc(C(C)(C)C)c1O | inactive
CSc1ccc2c(c1)N(CCC1CCCCN1C)c1ccccc1S2 (stereo not given) | inactive
CCN(CC)CCCN(c1ccccc1)C1Cc2ccccc2C1 | inactive
COc1cc(C(=O)NS(=O)(=O)c2ccccc2C)ccc1Cc1cn(C)c2ccc(NC(=O)OC3CCCC3)cc12 | inactive
Cc1ccc2ccc3cccc4ccc1c2c34 | inactive
Clc1ccc(C(Cn2ccnc2)OCc2ccsc2Cl)c(Cl)c1 (stereo not given) | inactive
COc1ccccc1OCCNCC(O)COc1cccc2[nH]c3ccccc3c12 (stereo not given) | inactive
CCN(CC)CCOC(=O)C1(C2CCCCC2)CCCCC1 | inactive
O=C1OC(OC(=O)c2cccnc2Nc2cccc(C(F)(F)F)c2)c2ccccc21 (stereo not given) | inactive
CCN(CC)c1ccc(N)cc1 | inactive
N[C@@H](CSSC[C@H](N)C(=O)O)C(=O)O | inactive
CC(CN(C)C)CN1c2ccccc2CCc2ccccc21 (stereo not given) | inactive
CCO[Si](CCCSSSSCCC[Si](OCC)(OCC)OCC)(OCC)OCC | inactive
CCCCCCCCCCCC(=O)N(CC)CC | inactive
O=C1C=CC(=O)N1c1ccccc1 | inactive
O=Nc1ccc(NO)cc1 | inactive
S=P(N1CC1)(N1CC1)N1CC1 | inactive

Structure (SMILES) | Potency
CCN=c1cc2oc3cc(NCC)c(C)cc3c(-c3ccccc3C(=O)OCC)c-2cc1C | inactive
CN1CCN(C2Cc3ccccc3Sc3ccc(Cl)cc32)CC1 (stereo not given) | inactive
CC(NCCC(c1ccccc1)c1ccccc1)c1ccccc1 (stereo not given) | inactive
COCC(=O)O[C@]1(CCN(C)CCCc2nc3ccccc3[nH]2)CCc2cc(F)ccc2[C@@H]1C(C)C | inactive
c1cc2c3c(c1)ccc1cccc(c13)C2 | inactive
CC(C)N=C(N)/N=C(\N)Nc1ccc(Cl)cc1 | inactive
O=S(=O)(O)CCCN1CCOCC1 | inactive
NC(=O)C(=O)N/N=C/c1ccc([N+](=O)[O-])o1 | inactive
C=C(c1ccc(C(=O)O)cc1)c1cc2c(cc1C)C(C)(C)CCC2(C)C | inactive
Cc1cccc(C)c1NC(=O)CN1CCN(CCCC(c2ccc(F)cc2)c2ccc(F)cc2)CC1 | inactive
Cc1c(C)n(Cc2ccccc2)c2ccc(C(=O)OCCN(C)C)cc12 | inactive
CCCCCCC(C)OC(=O)COc1nc(F)c(Cl)c(N)c1Cl (stereo not given) | inactive
CCCCC(CC)COC(=O)c1ccc(O)cc1 (stereo not given) | inactive
O=C1c2c(O)ccc([N+](=O)[O-])c2C(=O)c2c([N+](=O)[O-])ccc(O)c21 | inactive
O=C(O)CCCCCCC(=O)O | inactive
CCN=C1C=CC(=C(c2ccc(N(CC)CC)cc2)c2ccc(N(CC)CC)cc2)c2ccccc21 | inactive
C[C@]12CC[C@H]3C(=CCc4cc(O)ccc43)[C@@H]1CCC2=O | inactive
NCCCCCCNCCCCCCN | inactive
CCOC(=O)N1CCC(=C2c3ccc(Cl)cc3CCc3cccnc32)CC1 | inactive
CNC(=O)c1cc(Oc2ccc(NC(=O)Nc3ccc(Cl)c(C(F)(F)F)c3)cc2)ccn1 | inactive
